# Experimental data: the supplement of paper PMC6555819
# Tested on: PPARg:RXRa 270nM:90nM, anti-RXR (NR concentration 270 nM, RXRa partner concentration 90 nM)
# Assay: PBM binding z-score (relative to random genomic background probes); higher = stronger binding; sequences stand for … in GC…GCGATTGACAGCGTAGAATGAAGG
# Method in brief: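 For binding z-scores, the reference was random background probes on custom Agilent 4×180K protein-binding microarrays. These arrays were incubated 1 h with ligand-free nuclear receptor dimers in PBS pH 7.4, 2% milk, 0.02% Triton X-100, 1 mM DTT, 0.2 mg/mL BSA and 0.4 mg/ml salmon testes DNA. Fluorescence was scanned after antibody detection of each partner (one per run) and regression-normalized.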
row,Sequence,PBM binding z-score
1,CTATGTAGGTTAAGGGGGTTATTCAGTTTGAAAG,7.16
2,TCGAGTAGGTTACGGAGGCATTCAGGGATGAAGA,1.81
3,CTATGTAGGTTAAGCGGGTCATTCAGTTTGAAAG,5.57
4,CGATGTAGGTTAAGGGGGTCATTCAGTTTGAAAG,7.56
5,CTATGTAGGTTAAGGGGGCCATTCAGTTTGAAAG,6.86
6,CTATGCAGGTTAAGGGGGTCATTCAGTTTGAAAG,6.3
7,TCGAGTAGGTTACTGGGGCATTCAGGGATGAAGA,4.53
8,CCGACTAGGTTACGAGGGGGCATTCAGTGCGAAT,3.48
9,CCGAGTAGGTTACGAGGGGGCATTCGGTGCGAAT,3.16
10,TCGAGTAGGTTACGGGGGCATTCAGGGATGAAGA,5.71
11,TCGAGTAGGTTACGGGGGCATTAAGGGATGAAGA,5.7
12,CAATGTAGGTTAAGGGGGTCATTCAGTTTGAAAG,8.13
13,CTATGTAGGTTAATGGGGTCATTCAGTTTGAAAG,7.12
14,CCGAGTAGGTTACGAGGCGGCATTCAGTGCGAAT,1.28
15,CCGAGTAGGTTACGAGGGCGCATTCAGTGCGAAT,2.55
16,CTATGTAGGTGAAGGGGGTCATTCAGTTTGAAAG,8.53
17,TCTAGTAGGTTACGGGGGCATTCAGGGATGAAGA,6.8
18,CCGAGTAAGTTACGAGGGGGCATTCAGTGCGAAT,1.15
19,CTATGTAGGGTAAGGGGGTCATTCAGTTTGAAAG,7.52
20,CTATGTAGGTTAAAGGGGTCATTCAGTTTGAAAG,8.21
21,CTCTGTAGGTTAAGGGGGTCATTCAGTTTGAAAG,6.91
22,TCGAGTAGGTTACGGGGGCATTGAGGGATGAAGA,5.59
